# According to PubChem BioAssay:
# Values without a mark were called inactive. Calls of active or inactive are those of the source. Cut-off read from the data, not from the text of the source, unless noted: active = inhibition above about 25%; inactive = the rest.
# Experiments:
# [1] = biological target: Nuclear receptor coactivator 3 (Homo sapiens) (UniProt Q9Y6Q9); test: NCOA3 GAL4-fusion reporter inhibition – cell-based, luminescence, quadruplicate, confirmation (AID 588792;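 active = mean inhibition over 43.08%, the solvent-only control mean plus 3 SD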;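 note: 0% = DMSO treated cells and 100% = gossypol at 36 µM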); conditions: HEK293 GAL4-SRC3 luciferase reporter, at 3.6 µM, stronger effect = higher value
# [2] = test system: transactivating tegument protein VP16 (Human herpesvirus 1), Gal4-VP16 luciferase reporter; test: repression of VP16-driven luciferase reporter – cell-based, luminescence, high throughput, counter-screen for SRC3 inhibitor project (AID 588794; in the data active = inhibition above about 30%); conditions: mammalian cells, at 3.6 µM, stronger effect = higher value
# [3] = biological target: Nuclear receptor coactivator 1 (Homo sapiens) (UniProt Q15788); test: NCOA1 GAL4-fusion reporter inhibition – cell-based, luminescence, quadruplicate, confirmation (AID 588820;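 active = mean inhibition above 46.68%, the untreated control wells mean plus 3 SD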;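 note: 0% = DMSO wells and 100% = gossypol 36 µM treated wells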); conditions: HEK293 GAL4-SRC1 luciferase reporter, at 3.6 µM, stronger effect = higher value
# [4] = repression of VP16-driven luciferase reporter – cell-based, luminescence, high throughput, counter-screen for SRC1 inhibitor project (AID 588824); conditions: cell-based VP16 transactivation luciferase luminescence; at 3.6 µM; stronger effect = higher value
# Nuclear receptor coactivator 1 (Homo sapiens), sequence (Q15788 whole entry, looked up, the tested form may be a part): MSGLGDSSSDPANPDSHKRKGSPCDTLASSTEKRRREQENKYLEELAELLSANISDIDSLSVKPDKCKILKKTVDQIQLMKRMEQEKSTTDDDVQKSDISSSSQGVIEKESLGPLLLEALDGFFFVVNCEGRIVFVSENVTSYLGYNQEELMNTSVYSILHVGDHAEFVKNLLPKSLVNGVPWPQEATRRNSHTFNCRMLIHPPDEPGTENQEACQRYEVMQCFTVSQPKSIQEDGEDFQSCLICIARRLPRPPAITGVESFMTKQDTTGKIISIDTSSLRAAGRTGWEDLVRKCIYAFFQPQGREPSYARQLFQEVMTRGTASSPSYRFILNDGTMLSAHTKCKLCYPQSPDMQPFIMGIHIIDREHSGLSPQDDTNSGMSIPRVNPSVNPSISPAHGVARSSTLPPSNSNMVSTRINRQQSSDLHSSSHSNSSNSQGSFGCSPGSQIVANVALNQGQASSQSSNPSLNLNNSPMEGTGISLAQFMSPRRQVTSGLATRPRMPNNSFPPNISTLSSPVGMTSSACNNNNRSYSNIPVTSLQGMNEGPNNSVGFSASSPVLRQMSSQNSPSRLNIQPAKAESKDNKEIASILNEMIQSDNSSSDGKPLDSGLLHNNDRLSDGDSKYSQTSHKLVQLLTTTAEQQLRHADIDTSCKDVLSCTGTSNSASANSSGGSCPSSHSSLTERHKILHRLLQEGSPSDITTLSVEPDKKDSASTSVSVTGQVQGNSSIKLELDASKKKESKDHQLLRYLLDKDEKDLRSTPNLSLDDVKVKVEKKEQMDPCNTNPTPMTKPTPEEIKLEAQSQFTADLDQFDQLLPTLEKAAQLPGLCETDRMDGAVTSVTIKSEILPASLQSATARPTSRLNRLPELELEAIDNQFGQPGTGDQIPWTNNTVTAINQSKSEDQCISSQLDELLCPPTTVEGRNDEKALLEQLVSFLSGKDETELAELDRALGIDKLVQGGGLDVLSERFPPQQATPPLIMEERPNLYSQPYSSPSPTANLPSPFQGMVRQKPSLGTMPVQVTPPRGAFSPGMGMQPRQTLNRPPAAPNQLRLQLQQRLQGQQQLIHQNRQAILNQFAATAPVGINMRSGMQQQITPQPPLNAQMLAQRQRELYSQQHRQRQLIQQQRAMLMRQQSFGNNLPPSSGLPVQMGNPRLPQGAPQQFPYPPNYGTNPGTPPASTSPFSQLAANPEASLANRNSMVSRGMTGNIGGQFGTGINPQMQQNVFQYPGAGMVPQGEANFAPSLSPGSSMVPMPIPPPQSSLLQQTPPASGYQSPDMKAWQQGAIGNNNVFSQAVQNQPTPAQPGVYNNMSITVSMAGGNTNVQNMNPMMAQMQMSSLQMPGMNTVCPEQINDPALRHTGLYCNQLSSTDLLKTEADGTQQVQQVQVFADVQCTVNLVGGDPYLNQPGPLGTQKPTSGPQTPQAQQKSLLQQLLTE
# Nuclear receptor coactivator 3 (Homo sapiens), sequence (Q9Y6Q9 whole entry, looked up, the tested form may be a part): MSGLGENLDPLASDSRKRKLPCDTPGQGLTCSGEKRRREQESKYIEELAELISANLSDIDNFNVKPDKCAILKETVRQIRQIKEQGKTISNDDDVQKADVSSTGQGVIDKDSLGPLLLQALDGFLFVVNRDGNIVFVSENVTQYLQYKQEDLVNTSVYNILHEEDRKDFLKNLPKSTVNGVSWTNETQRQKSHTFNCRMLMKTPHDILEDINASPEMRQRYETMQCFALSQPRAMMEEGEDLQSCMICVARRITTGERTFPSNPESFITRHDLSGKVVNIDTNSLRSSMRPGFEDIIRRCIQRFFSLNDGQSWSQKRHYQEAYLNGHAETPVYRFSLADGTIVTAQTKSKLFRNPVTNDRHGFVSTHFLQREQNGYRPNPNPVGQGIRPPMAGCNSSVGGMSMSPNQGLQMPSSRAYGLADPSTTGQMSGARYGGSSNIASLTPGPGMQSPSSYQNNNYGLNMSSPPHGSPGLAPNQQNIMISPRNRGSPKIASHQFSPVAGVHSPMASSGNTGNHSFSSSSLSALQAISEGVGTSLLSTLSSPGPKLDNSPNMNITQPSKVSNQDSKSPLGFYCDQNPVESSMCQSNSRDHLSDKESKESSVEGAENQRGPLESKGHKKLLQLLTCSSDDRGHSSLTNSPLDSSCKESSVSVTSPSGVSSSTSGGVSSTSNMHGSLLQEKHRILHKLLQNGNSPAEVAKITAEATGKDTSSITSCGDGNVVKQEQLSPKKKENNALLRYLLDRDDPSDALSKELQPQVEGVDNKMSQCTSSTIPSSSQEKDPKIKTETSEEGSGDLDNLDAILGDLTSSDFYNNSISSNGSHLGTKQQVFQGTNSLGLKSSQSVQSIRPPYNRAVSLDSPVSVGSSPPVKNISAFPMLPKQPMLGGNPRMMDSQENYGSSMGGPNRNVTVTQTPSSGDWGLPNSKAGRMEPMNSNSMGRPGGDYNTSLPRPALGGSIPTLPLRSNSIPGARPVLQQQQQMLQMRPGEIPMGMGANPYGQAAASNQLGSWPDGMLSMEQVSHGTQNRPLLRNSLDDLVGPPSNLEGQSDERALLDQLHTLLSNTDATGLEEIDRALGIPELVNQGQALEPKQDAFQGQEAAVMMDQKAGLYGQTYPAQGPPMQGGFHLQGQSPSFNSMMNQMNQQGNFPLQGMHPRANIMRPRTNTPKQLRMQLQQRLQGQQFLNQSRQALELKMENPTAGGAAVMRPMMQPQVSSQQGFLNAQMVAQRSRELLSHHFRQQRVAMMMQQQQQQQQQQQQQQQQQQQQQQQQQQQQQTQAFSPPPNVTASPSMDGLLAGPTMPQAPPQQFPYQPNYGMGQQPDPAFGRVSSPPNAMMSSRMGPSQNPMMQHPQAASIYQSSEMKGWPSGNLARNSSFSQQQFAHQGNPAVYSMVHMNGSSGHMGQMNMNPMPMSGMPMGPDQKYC
Structure (SMILES),inhibition [1],inhibition [2],inhibition [3],inhibition [4]
COC(CN(C(=O)CCl)C(C(=O)NC1CCCCC1)c1ccccc1C)OC (centres undefined),53.3% (active),24.2%,26.2%,25.1%
COc1ccc(N/N=C(\C#N)C(=N)SCc2ccccc2)cc1,25.9%,34.2% (active),35.7%,29.5% (active)
CCOC(=O)C(=Cc1cc(=O)c(OC)co1)C(=O)OCC,48.6% (active),52.1% (active),-0.65%,53.4% (active)
O=C(COc1ccccc1O)NNc1ccccc1,11.6%,24%,-12.2%,29.2% (active)
Cc1cc(/C=C2\Cc3ccccc3C2=O)c(C)n1-c1ccccc1,53.5% (active),18.6%,20.5%,-2.62%
Cn1c(=O)c2c(nc(Oc3ccc4ccccc4c3)n2C)n(C)c1=O,47.5% (active),39.4% (active),53.3% (active),34.7% (active)
